FBW7 act = human FBW7 E3 ligase activation, primary screen | Q969H0 | AlphaScreen FBW7–phospho-cyclin E peptide binding, activator screen | normalized activity (activation), % at 26.1 µM | actives 0.13% (n = 650,000) | AID 1259310; in the data active means normalized activity above about 1.9%;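 further: purified mutant Fbw7 with reduced substrate affinity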
GPR151 activ = activates the human receptor GPR151. PathHunter beta-arrestin GPR151 cells, luminescence. actives 1% (n = 650,000). activation, % at 11.2 µM. AID 1508602; in the data active means activation above about 4.9%;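 further: 0% = median of compound wells and 100% = cells with positive control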
TEAD-YAP block = TEAD-YAP interaction inhibition. HEK-TIYL cells, TEAD-Gal4/YAP UAS-luciferase luminescence. inhibition, % at 9.12 µM. actives 1.4% (n = 640,000). AID 1259422; in the data active means inhibition above about 32%;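 further: 0% = median of test compound wells and 100% = reference inhibitor wells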
MITF primary = inhibitors of human MITF; AID 1259374; inhibition, % at 2.6 µM; AlphaScreen MITF homodimerization, bead proximity signal; O75030; actives 0.91% (n = 650,000); in the data active means inhibition above about 50%;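 further: 0% = vehicle wells with protein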
GPR151 conf act = human GPR151 activation, confirmation screen. shares compounds with GPR151 activ. GPR151 PathHunter beta-arrestin cells, luminescence, 90 min; % of EA-reagent control over plate median. activation, % at 11.2 µM. 6,700 tested, under 10 active. AID 1508609;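 active means mean percent activation across replicates above the confirmation screen cutoff of 4.91%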
GPR119 counter = activates human GPR119 in a GPR151 counter-screen. actives 0.3% (n = 6,700). AID 1508611. shares compounds with GPR151 activ. GPR119 PathHunter beta-arrestin cells, luminescence, 90 min; 0 = compound-well median, 100 = enzyme-acceptor control. activation, % at 11.2 µM;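 active means mean percent activation in the counterscreen above 29.09%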;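 further: counterscreen on off-target GPR119 to flag nonselective hits from the GPR151 activator screen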
Target sequence (Q8TDV5 whole entry, looked up): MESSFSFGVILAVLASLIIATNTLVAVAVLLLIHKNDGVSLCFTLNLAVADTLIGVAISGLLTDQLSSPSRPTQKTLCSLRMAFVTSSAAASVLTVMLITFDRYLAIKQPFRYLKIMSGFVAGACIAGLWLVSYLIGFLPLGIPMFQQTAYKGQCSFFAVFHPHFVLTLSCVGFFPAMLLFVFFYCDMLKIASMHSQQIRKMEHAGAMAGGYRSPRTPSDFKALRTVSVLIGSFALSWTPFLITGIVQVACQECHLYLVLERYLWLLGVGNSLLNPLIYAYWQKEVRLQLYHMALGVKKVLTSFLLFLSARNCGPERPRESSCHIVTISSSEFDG
* hit, by the source's call; / = not tested or not shown. Only some compounds are listed: those with a hit (about 3.5% of all), similar ones and a draw of the others.

SMILES	FBW7 act	GPR151 activ	TEAD-YAP block	MITF primary	GPR151 conf act	GPR119 counter
CCOC(=O)N1CCC(Nc2c(NC(C)CC)c(=O)c2=O)CC1 (stereo not drawn)	-0.2	8.8*	-3.1	-20.0	0.2	10.0
O=[N+]([O-])c1ccc(CSc2nnc(Cc3ccccc3)o2)cc1	0.0	0.3	11.0	14.2	/	/
COc1ccccc1CN1CCc2nnc(CNC(=O)c3ccccc3)n2CC1	0.0	0.0	1.9	-9.3	/	/
FC(F)(F)c1ccc(Cn2cnc3c(NCc4cccc(C(F)(F)F)c4)nc(Nc4nccc5ccccc45)nc32)cc1	0.0	5.6*	14.0	0.4	0.5	2.6
COc1cc(/C=C2/SC(=Nc3ccccc3)N(Cc3ccccc3)C2=O)ccc1OCc1ccccc1C#N	0.0	1.6	-3.2	-7.2	/	/
CN(c1ccccc1)S(=O)(=O)c1ccc(C(=O)Nc2ccc(-c3nc4ccccc4[nH]3)cc2)cc1	1.0	1.1	-6.2	6.8	/	/
Cc1ccc(NC(=O)c2ccc(CNc3c(N4CCOCC4)c(=O)c3=O)cc2)cc1F	-0.1	5.0*	-7.5	1.4	0.1	-9.1
CCOc1cc(C2CC(=O)NC3=C2C(=O)C(C(=O)OC)C(C)C3)cc(Cl)c1O (stereo not drawn)	-0.1	8.3*	-12.2	-6.5	-0.4	-3.7
CCc1ccc(-c2nc3cc(NC(=O)c4cccc(C)c4)ccc3o2)cc1	-0.1	8.2*	1.3	9.1	0.1	-3.7
CC1CN(CC(O)COc2ccc(S(=O)(=O)N3CCCC3)cc2[N+](=O)[O-])CC(C)O1 (stereo not drawn)	0.1	5.7*	15.2	28.5	0.8	-3.5
O=C(CCN1CCN(C2c3ccccc3-c3ccccc32)CC1)Nc1ccc(F)cc1	-0.1	6.8*	-6.2	-1.4	-0.1	8.2
CC(C)Cn1c(CN2CCN(c3ccc(F)cc3)CC2)nc2c1c(=O)n(C)c(=O)n2C	0.0	10.1*	2.0	11.5	0.9	6.5
COc1cccc(CN(C)C(=O)c2n[nH]c3cc(-c4cn[nH]c4)ccc23)c1	0.2	-0.2	-17.3	3.8	/	/
COc1cccc(C2=NC(c3ccc(Br)cc3)NC(c3cc(Br)ccc3O)C2)c1 (stereo not drawn)	-0.1	2.6	0.9	-0.3	/	/
O=C(Nc1nc2c(s1)CCCC2)C(=O)Nc1nc2c(s1)CCCC2	-0.2	0.7	-13.9	-2.4	/	/
O=C(/C=C/c1ccccc1)N1CCN(C2=NN=C(c3ccccc3)CS2)CC1	-0.4	6.2*	-20.9	0.9	-1.3	-4.7
O=c1/c(=C/c2cn(Cc3c(F)cccc3Cl)c3ccccc23)sc2nc3ccccc3n12	0.0	-0.1	5.7	12.2	/	/
NC(=O)COC(=O)c1cccc(S(=O)(=O)N2CCCc3ccccc32)c1	0.0	6.1*	-3.9	0.1	-0.4	-1.2
c1cncc(CSc2ccc(-c3cccnc3)nn2)c1	0.3	7.0*	-18.6	4.3	1.3	5.7
COc1ccccc1C(=O)Nc1ccc2nc(SCC(=O)N3CCOCC3)sc2c1	-0.1	-1.8	1.5	-12.7	/	/
CCOC(=O)N1CCN(C(=O)CNC(=O)c2nn(-c3ccc(OC)cc3OC)c(=O)c3ccccc23)CC1	-0.1	5.3*	-10.6	2.6	-0.2	10.2
CN(C)c1ncc(CN2CCN(Cc3ccc(F)cc3)C(CCO)C2)s1 (stereo not drawn)	0.1	3.7	-6.6	-2.0	/	/
Cn1c(=O)[nH]c(=O)c2c1nc(NCCCN1CCOCC1)n2CCO	-0.1	10.1*	-5.9	-0.4	0.0	4.8
C=CCOc1ccccc1/C=N/NC(=O)c1cccc(I)c1	-0.1	10.7*	-7.0	-6.9	0.3	0.7
COc1ccc2c(c1)C(C)CC(C)(C)N2C(=O)NC1CCCCC1 (stereo not drawn)	1.1	-1.3	-21.8	17.0	/	/
c1nc(N2CCCCC2)c2sc3nc(N4CCOCC4)c4c(c3c2n1)CCCC4	0.2	6.2*	-7.3	5.4	-0.8	-5.7
O=C(Cc1ccc(Cl)cc1Cl)N1CCN(c2ccc(O)cc2)CC1	0.5	5.2*	-7.5	4.3	0.1	-2.5
CCOc1ccc(NC(=O)CSc2nc3ccc(N4CCCCC4)cc3c(=O)n2Cc2ccccc2)cc1	0.0	7.7*	9.4	-1.3	0.4	8.1
